Drawing on PubChem BioAssay (Tox21), this text covers Potency for 9 molecules.

Several values for one entry are separate records, joined by “and”; a condition that tells them apart may be missing. Identical values can stand only once. Results filed as inconclusive are left out. Some compounds were tested as several samples or in several runs, with calls that do not always agree. Activity calls are given as the source filed them. Unless noted, calls come from the whole dose curve.

In test [1] the target is Gonadotropin-releasing hormone receptor (Homo sapiens) (UniProt P30968). The experiment in a line: Human gonadotropin-releasing hormone receptor (GnRHR) small molecule agonists, calcium flux assay in GnRHR-HEK293 cells (AID 1920063). Note: nearly all actives have a fitted effect of over 35% in size. In outline:
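Compounds dissolved in DMSO are pin-transferred onto dye-loaded GnRHR-HEK293 cells, which were seeded 18 h before at 37 C/5% CO2. Calcium signal is read as fluorescence intensity at 1 s intervals for 3 min.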
For orientation: Calcium flux is commonly read through the fluorescence of an indicator in the cells.

Test [2] addresses KiSS-1 receptor (Homo sapiens) (UniProt Q969F8). The experiment in a line: Human kisspeptin (KISS1R) small molecule agonists, calcium flux assay in KISS1R-HEK293 cells (AID 1920064; active = well fitted activation curve with a large enough effect in the repeat runs). In outline:
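Cell line: HEK293, stable human KISS1R. Dye loading 1 h at 37 C after 18 h culture. Read: kinetic fluorescence, 480/540 nm, 3 min at 1 s intervals.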

A short description of test [3]: G protein-coupled receptor (GPCR) small molecule agonists, calcium flux assay: HEK293 wild type cell line counter screen (AID 1920065). In outline:
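Tox21 10K compounds, 15 concentrations each in triplicate, pin-transferred in DMSO onto dye-loaded cells; kinetic read at 480/540 nm for 3 min, 1 s intervals.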

Test [4] is described as follows: p53 small molecule agonists, cell-based qHTS assay with human liver microsomes (AID 1963577). Summed up:
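p53RE-bla reporter cells were pre-incubated 5 h at 37 C, then treated with compounds plus human liver microsomes (0.5 mg/mL final) and NADPH (0.5 mg/mL final) for 16 h at 37 C. Beta-lactamase activity was read by LiveBLAzer fluorescence after 2 h at room temperature.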
On the technique in general: Quantitative high-throughput screening tests each substance at several concentrations.

Test [5] can be described thus: p53 small molecule agonists, cell-based qHTS assay with rat liver microsomes (AID 1963578). Summed up:
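p53RE-bla cells were exposed to compounds together with rat liver microsomes (0.5 mg/mL final) and NADPH (0.5 mg/mL final) for 16 h at 37 C, then read by LiveBLAzer beta-lactamase fluorescence after 2 h at room temperature.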

The nature of test [6]: p53 small molecule agonists, cell-based qHTS assay with rat liver microsomes: qHTS cell viability counter screen (AID 1963580). Note: nearly all actives have a fitted effect of over 45% in size. Summed up:
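Counter screen for cytotoxicity under metabolic activation: rat liver microsomes and NADPH, 0.5 mg/mL final each, added with compounds to p53RE-bla HCT-116 cells; 16 h at 37 C, then ATP luminescence read.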

For test [7], the target named is 5-hydroxytryptamine receptor 2A (Homo sapiens) (UniProt P28223). The test is described as follows: 5-hydroxytryptamine receptor 2A (HTR2A) small molecule antagonists, cell-based qHTS assay (AID 1963586). Note: nearly all actives have a fitted effect of over 45% in size. Summed up:
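CHO cells stably expressing human HTR2A were plated for 18 h at 37 C, then loaded with calcium dye for 1 h. Compounds were preincubated 5 min at room temperature before DOI (4 nM solution) was added. Kinetic fluorescence was read for 3 min.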

Test [8] shares this target. The test is described as follows: 5-hydroxytryptamine receptor 2A (HTR2A) small molecule agonists, cell-based qHTS assay (AID 1963587). Note: nearly all actives have a fitted effect of over 30% in size. In outline: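 HTR2A-CHO cells, plated 18 h at 37 C/5% CO2, dye-loaded 1 h at 37 C; compounds in DMSO added by pin tool (agonist mode). Intracellular calcium flux read as kinetic fluorescence on FDSS over 2 min at 1 s intervals.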
Test [9] deals with Muscarinic acetylcholine receptor M1 (Homo sapiens) (UniProt P11229). The test is described as follows: Cholinergic receptor muscarinic 1 (CHRM1) small molecule antagonists, cell-based qHTS assay (AID 1963588). Note: nearly all actives have a fitted effect of over 40% in size. Summed up: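 Compounds were tested at 15 concentrations in three independent runs. Dye-loaded CHRM1-CHO cells were exposed 5 min at room temperature before stimulation by acetylcholine added at 50nM. Intracellular calcium was read kinetically on FDSS for 3 min.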
Chain of Muscarinic acetylcholine receptor M1 (Homo sapiens) (P11229 whole entry, looked up): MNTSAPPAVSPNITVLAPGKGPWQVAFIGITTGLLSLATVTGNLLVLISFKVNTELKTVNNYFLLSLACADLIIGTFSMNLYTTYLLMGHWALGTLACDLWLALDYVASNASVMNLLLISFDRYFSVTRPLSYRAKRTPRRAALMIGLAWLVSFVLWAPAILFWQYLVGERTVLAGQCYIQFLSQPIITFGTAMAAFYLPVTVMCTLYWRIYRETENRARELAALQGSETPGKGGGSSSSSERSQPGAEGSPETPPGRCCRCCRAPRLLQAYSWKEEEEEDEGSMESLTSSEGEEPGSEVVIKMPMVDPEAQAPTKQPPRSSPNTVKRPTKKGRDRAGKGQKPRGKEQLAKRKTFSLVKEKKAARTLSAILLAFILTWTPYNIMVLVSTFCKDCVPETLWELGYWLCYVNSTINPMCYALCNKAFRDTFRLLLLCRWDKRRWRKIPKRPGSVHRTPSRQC

Test [10] has the same target. The experiment in a line: Cholinergic receptor muscarinic 1 (CHRM1) small molecule agonists, cell-based qHTS assay (AID 1963589). Note: nearly all actives have a fitted effect of over 35% in size. In outline:
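Homogeneous fluorescence calcium flux, agonist mode. Human M1-expressing CHO cells; compound dosed at 15 concentrations, three independent runs; signal sampled every 1 sec.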

The nature of test [11]: cAMP Responsive Elements (CRE) small molecule antagonists, cell-based qHTS assay (AID 1963591; active = well fitted inhibition curve with a large enough effect in the signal ratio in the repeat runs, not every such curve was filed as active; the % refers to the signal ratio). In outline: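 First, CRE-bla HEK293T cells settled 18 h at 37 C. Next, compound and 0.25 uM final NKH477 were applied for 3 h. Last, LiveBLAzer B/G substrate was loaded for 2 h at room temperature.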
Test [12] deals with Beta-2 adrenergic receptor (Homo sapiens) (UniProt P07550). The experiment in a line: Adrenergic beta2 receptor (ADRB2) small molecule antagonists, cell-based qHTS assay (AID 1963592). Note: series mostly up to about 92 µM; nearly all actives have a fitted effect of over 50% in size. Summed up: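 Assay format: CHO-ADRB2 cells, 18-20hr seeding at 37C/5% CO2, then compound plus 1nM isoproterenol agonist mix for 0.5hr RT. Homogeneous time-resolved fluorescence cAMP detection after 1hr, expressed as 665/615 nm ratio.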
Chain of Beta-2 adrenergic receptor (Homo sapiens) (P07550 whole entry, looked up): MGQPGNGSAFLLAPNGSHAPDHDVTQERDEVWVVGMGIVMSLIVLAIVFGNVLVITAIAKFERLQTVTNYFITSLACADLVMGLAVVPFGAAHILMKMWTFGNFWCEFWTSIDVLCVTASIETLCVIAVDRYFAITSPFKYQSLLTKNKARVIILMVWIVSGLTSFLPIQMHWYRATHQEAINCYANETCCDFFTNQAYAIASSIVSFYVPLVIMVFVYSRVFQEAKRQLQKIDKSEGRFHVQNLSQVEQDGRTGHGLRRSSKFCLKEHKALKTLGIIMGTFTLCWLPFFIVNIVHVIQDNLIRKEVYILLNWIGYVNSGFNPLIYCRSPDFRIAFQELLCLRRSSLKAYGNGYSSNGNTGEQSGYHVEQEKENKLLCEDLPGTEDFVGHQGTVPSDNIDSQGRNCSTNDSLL

The target is the same in test [13]. The experiment in a line: Adrenergic beta2 receptor (ADRB2) small molecule agonists, cell-based qHTS assay (AID 1963593).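 Note: CHO cells stably overexpressing human ADRB2.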 Summed up:
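CHO cells stably over-expressing ADRB2 were plated overnight at 37C, then dosed with compounds plus a stimulation mix containing 100uM IBMX and 25uM Ro-20-1724 for 0.5hr at room temperature. cAMP was measured by HTRF competition, 1hr.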

Test [14] has as its target D(2) dopamine receptor (Homo sapiens) (UniProt P14416). The experiment in a line: Dopamine D2 receptor (DRD2) small molecule agonists, cell-based qHTS assay (AID 1963594). Note: nearly all actives have a fitted effect of over 35% in size. Note: potency is the fitted concentration of half-maximal effect. Summed up: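 HEK293 cells stably expressing DRD2 were cultured 24 h at 37 C, then given Ro20-1724 (0.1 mM final) and compounds for 10 min at room temperature. NKH477 (200nM) was then added for 30 min. cAMP was read by HTRF.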

Test [15] has the same target. The test is described as follows: Dopamine D2 receptor (DRD2) small molecule antagonists, cell-based qHTS assay (AID 1963595; active = well fitted inhibition curve with a large enough effect in the signal ratio in the repeat runs, with a control signal flat; the % refers to the signal ratio). Summed up:
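Antagonist mode in DRD2-HEK293 cells: after compound addition with 0.1 mM Ro20-1724, cells received quinpirole (12 nM) and NKH477 (200 nM) for 30 min at room temperature; HTRF cAMP read after 1 h detection.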

Test [16] is described as follows: p53 small molecule agonists, cell-based qHTS assay with human liver microsomes: qHTS cell viability counter screen (AID 1963579). Note: nearly all actives have a fitted effect of over 45% in size. Summed up: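 p53RE-bla cells (4,000/well) were pre-incubated 5 h at 37 C, then given compounds in DMSO plus human liver microsomes (0.5 mg/mL final) and NADPH (0.5 mg/mL final) for 16 h at 37 C. Viability was read by CellTiter-Glo luminescence.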

A short description of test [17]: p53 small molecule agonists, cell-based qHTS assay: qHTS cell viability counter screen (AID 1963581). Note: nearly all actives have a fitted effect of over 45% in size. In outline: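 ATP content measured by luminescence in HCT-116 p53RE-bla cells treated 16 h at 37 C, same wells as the reporter screen.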
Test [18] in a line: p53 small molecule agonists, cell-based qHTS assay (AID 1963582; active = well fitted activation curve with a large enough effect in the signal ratio in the repeat runs, not every such curve was filed as active; the % refers to the signal ratio). In outline:
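16 h compound exposure (37 C) of p53 response element–bla cells, preceded by 5 h recovery at 37 C/5% CO2; read-out via LiveBLAzer B/G FRET substrate, 2 h RT, fluorescence intensity.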

Test [19] in a line: cAMP Responsive Elements (CRE) small molecule agonists, cell-based qHTS assay (AID 1963590). Summed up: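 HEK 293T cells stably bearing CRE-bla were plated at 2,000 cells per well and rested 18 h. Compounds, positive controls or DMSO were added for 3 h at 37 C. LiveBLAzer B/G substrate was then loaded for 2 h at room temperature.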
Test [20] is described as follows: Nuclear factor erythroid 2-related factor 2/antioxidant responsive element (Nrf2/ARE) small molecule agonists: luciferase reporter gene qHTS assay in human keratinocytes (AID 1919969; note: nearly all actives have a fitted effect of over 35% in size; note: potency is the fitted concentration of half-maximal effect). (Reporter assays use an easily measured gene product as a stand-in for the process of interest.)

Chain of KiSS-1 receptor (Homo sapiens) (Q969F8 whole entry, looked up): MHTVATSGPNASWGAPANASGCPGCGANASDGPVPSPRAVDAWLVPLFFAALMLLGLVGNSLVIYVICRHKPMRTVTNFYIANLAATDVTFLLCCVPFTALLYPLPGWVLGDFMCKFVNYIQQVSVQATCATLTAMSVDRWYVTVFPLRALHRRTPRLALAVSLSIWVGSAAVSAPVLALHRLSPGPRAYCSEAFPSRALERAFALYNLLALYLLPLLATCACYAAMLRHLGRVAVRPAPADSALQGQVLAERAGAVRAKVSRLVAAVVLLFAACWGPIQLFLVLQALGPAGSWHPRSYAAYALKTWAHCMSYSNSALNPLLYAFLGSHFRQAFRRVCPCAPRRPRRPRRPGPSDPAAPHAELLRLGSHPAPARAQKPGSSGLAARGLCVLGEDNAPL
Chain of D(2) dopamine receptor (Homo sapiens) (P14416 whole entry, looked up): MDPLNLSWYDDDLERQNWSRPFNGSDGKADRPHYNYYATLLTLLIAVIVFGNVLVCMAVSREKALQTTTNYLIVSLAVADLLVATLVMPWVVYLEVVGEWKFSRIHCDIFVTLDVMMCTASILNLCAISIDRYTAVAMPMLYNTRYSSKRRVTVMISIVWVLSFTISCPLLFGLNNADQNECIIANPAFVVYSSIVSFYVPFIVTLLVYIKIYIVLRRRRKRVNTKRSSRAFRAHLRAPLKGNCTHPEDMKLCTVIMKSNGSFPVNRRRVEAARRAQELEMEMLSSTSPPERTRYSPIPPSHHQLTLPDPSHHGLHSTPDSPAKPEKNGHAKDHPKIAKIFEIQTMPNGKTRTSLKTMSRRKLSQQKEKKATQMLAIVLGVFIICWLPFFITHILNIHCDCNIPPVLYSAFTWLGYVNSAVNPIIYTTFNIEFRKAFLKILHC
Chain of 5-hydroxytryptamine receptor 2A (Homo sapiens) (P28223 whole entry, looked up): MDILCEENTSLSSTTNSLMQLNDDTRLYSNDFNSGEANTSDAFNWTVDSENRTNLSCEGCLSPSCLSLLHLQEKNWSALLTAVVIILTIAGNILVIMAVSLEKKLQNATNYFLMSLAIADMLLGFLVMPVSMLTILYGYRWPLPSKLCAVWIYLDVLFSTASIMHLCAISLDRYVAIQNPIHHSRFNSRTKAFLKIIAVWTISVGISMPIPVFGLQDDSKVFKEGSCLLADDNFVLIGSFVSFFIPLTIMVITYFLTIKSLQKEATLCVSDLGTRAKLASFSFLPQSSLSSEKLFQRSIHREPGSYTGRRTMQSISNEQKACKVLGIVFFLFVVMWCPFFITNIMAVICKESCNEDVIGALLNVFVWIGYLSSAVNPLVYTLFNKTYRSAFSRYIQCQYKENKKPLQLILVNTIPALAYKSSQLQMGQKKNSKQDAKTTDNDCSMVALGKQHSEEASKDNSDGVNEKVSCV
Chain of Gonadotropin-releasing hormone receptor (Homo sapiens) (P30968 whole entry, looked up): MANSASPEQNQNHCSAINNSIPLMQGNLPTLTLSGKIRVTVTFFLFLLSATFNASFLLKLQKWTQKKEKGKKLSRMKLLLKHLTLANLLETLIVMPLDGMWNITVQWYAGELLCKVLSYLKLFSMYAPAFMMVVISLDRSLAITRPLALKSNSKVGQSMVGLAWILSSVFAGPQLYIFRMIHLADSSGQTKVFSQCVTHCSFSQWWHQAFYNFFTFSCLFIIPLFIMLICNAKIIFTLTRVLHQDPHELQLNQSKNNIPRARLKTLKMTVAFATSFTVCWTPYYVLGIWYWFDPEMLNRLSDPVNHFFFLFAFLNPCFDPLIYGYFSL

For `CCCOC(=O)c1cc(O)c(O)c(O)c1`, the Potency entry in test [1], in test [2], in test [3], in test [4], in [5] and in test [6] was “inactive” in each case. Moreover, the Potency entry in test [7], in [8], in test [9], in [10], in test [11] and in [12] was “inactive” each time. Further, the Potency result in test [13], in test [14] and in test [15] was “inactive” each time.
For the molecule `C=C(C)C1CC=C(C)CC1` (stereo unspecified), the Potency entry in [1], in [2], in [3], in test [5], in test [16] and in test [6] was “inactive” in each case. Also, the Potency result in test [17], in [18], in [7], in test [8], in [9] and in [10] was “inactive” throughout. The Potency entry in [19], in test [11], in [12], in test [13], in [14] and in test [15] was “inactive” each time.
As for `CC(C)CC(C)CC(O)CC(C)C` (stereo unspecified), the Potency result in test [2], in [3], in test [4], in test [5], in test [16] and in [6] was “inactive” in each case. Also, the Potency result in test [17], in test [18], in [7], in test [8], in test [9] and in test [10] was “inactive” in each case. In addition, the Potency entry in test [11], in [12], in test [13] and in test [15] was “inactive” in each case. For the same molecule, the Potency in test [14] was 1.8 nM (active) and inactive.
`CC(=O)/C=C/C1=C(C)CCCC1(C)C`: the Potency result in test [1], in [2], in test [3], in test [16], in test [6] and in test [17] was “inactive” throughout. Besides, the Potency entry in [7], in test [8], in test [9], in [10], in test [19] and in test [11] was “inactive” each time. For the same molecule, the Potency entry in [12], in [13], in test [14] and in test [15] was “inactive” each time.
In the case of `Cc1cccc2n[nH]nc12`, the Potency entry in [20], in test [1], in [2], in [3], in test [4] and in test [5] was “inactive” throughout. The Potency result in test [6], in test [17], in [18], in [7], in test [8] and in [10] was “inactive” in each case. In addition, the Potency result in test [19], in test [11], in test [12] and in test [14] was “inactive” each time.
`C[C@]12C=CC(=O)C=C1CC[C@@H]1[C@@H]2[C@@H](O)C[C@@]2(C)[C@H]1CC[C@]2(O)C(=O)CO`: the Potency entry in [20], in [1], in test [2], in test [3], in [4] and in [5] was “inactive” each time. In addition, the Potency entry in [16], in test [6], in test [17], in test [18], in test [19] and in test [11] was “inactive” throughout. Also, the Potency entry in [12], in [13], in test [14] and in test [15] was “inactive” throughout.
As for `CSc1ccc(Cl)cc1`, the Potency result in test [20], in test [1], in test [2], in test [3], in test [4] and in test [5] was “inactive” in each case. Moreover, the Potency entry in test [16], in test [6], in test [17], in test [18], in test [7] and in test [8] was “inactive” each time. Also, the Potency result in [9], in test [10], in test [19], in test [11], in test [12] and in test [13] was “inactive” each time. For the same molecule, the Potency result in [14] and in [15] was “inactive” throughout.
Turning to `CC(=O)Oc1ccc(C(c2ccc(OC(C)=O)cc2)c2ccccn2)cc1`, in test [20], the Potency was 121 nM (active) and 841 nM (active). The Potency entry in test [1], in test [2], in test [3], in test [4], in test [5] and in [16] was “inactive” each time. The Potency result in test [6], in test [17], in test [12], in test [13], in test [14] and in test [15] was “inactive” throughout.
Take `CC(=O)Oc1ccccc1C(=O)O`: the Potency entry in test [20], in test [1], in [2], in test [3], in test [5] and in test [16] was “inactive” each time. Further, the Potency entry in [6], in [17], in [18], in test [19], in [11] and in test [12] was “inactive” each time. Also, the Potency result in test [13], in test [14] and in test [15] was “inactive” each time.
